# “And” between values parts separate entries of the source, which are not always exact repeats. Equal values may be shown once. Results with a measured potency or affinity are listed apart.
# Tested on: Candida albicans
# Conditions: 32 ug/mL
# Further: assay method not described here.
row,Compound,Inhibition
1,COc1nc(NC(C)=O)c(C#N)c(-c2ccccc2)c1C#N,2.3%
2,O=C1OC(c2ccccc2)=NC1=Cc1ccc(Cl)cc1,1.2%
3,N#Cc1cc(C#N)c(NCCC2CCN(Cc3ccccc3)CC2)nc1N,0.11%
4,CCOC(=O)C1=C(C)Nc2nc3c(c(N)c2C1c1cccc(OC)c1)CCCC3 (stereo not given),5.35%
5,C1CNCCNCCNCCNC1,4.25%
6,N#Cc1cc(C#N)c(Cl)nc1N,2.15%
7,Nc1ccccc1C(=O)N/N=C/c1c[nH]c2ccccc12,-0.37%
8,Nc1c2c(nc3c1C(c1c(Cl)cccc1Cl)c1ccc4ccccc4c1O3)CCCC2 (stereo not given),-1.13%
9,C#CCN(C)c1nc(NC2CCN(Cc3ccccc3)CC2)c(C#N)c(-c2ccccc2)c1C#N,3.34%
10,CNC(=O)c1cc2cc(OCc3ccccc3)ccc2n1C,3.06%
11,COc1ccc(-c2cc(-c3cc4c(C)cc(C)cc4nc3Cl)cc(=O)[nH]2)cc1,1.74%
12,Nc1c2c(nc3ccc([N+](=O)[O-])cc13)CCCC2,2.09%
13,CCOC(=O)C1=C(C)OC(N)=C(C#N)C1c1ccncc1 (stereo not given),-1.5%
14,CN1C/C(=C\Br)n2c1c(C#N)cc(C#N)c2=O,3.61%
15,O=C1C=C(Nc2ccccc2)C(=O)N1c1ccccc1,-0.48%
16,Cl.N#Cc1cc(C#N)c(N2CCCC2)nc1Cl,3.61%
17,N#Cc1c(-c2cccc([N+](=O)[O-])c2)c2ccc3ccccc3c2oc1=O,4.25% and -0.04% and 3.33%
18,CCOC(=O)c1c(C)nc(NC2CCN(Cc3ccccc3)CC2)c(C#N)c1-c1ccccc1,3.26%
19,C#CCNc1nc(NCC#C)c(C#N)cc1C#N,3.76%
20,Cc1cnc2ccc(Cl)cn12,0.97%

row,Compound,Inhibition
1,CNC(=O)c1c(Cl)c2cc(OCc3ccccc3)ccc2n1C,4.9%
2,Cn1c(CO)cc2cc(OCCCC3CCN(Cc4ccccc4)CC3)ccc21,2.07%
3,N#CC1(Br)C(=NBr)Oc2c(ccc3ccccc23)C1c1ccc([N+](=O)[O-])cc1 (stereo not given),25.9%
4,NNC(=O)C1(NC(=O)c2ccccc2)CC1c1cccc(O)c1 (stereo not given),0.45%
5,N#CC1=C(Cl)Oc2c(ccc3ccccc23)C1c1ccc([N+](=O)[O-])cc1 (stereo not given),10.5%
6,CC#CCN(C)Cc1cc2cc(OCc3ccccc3)ccc2n1C.O=C(O)C(=O)O,3.08%
7,NNC(=O)c1c[nH]c2ccc(OCc3ccccc3)cc12,1.23%
8,C#CCN(C)Cc1cc2cc(OCCCCC3CCN(Cc4ccccc4)CC3)ccc2n1C.Cl,2.11%
9,CCOC(=O)c1c[nH]c2ccc(OC)cc12,3.61%
10,COc1ccc(C2C(C#N)=C(N)Oc3c2ccc2ccccc32)cc1 (stereo not given),1.55%
11,Cc1cc(Br)cc(C)c1NC=C(C#N)C#N,1.62%
12,COC(=O)C1CCN(Cc2ccccc2)CC1,4.82%
13,O=C1OC(c2ccccc2)=NC12CC2c1ccc([N+](=O)[O-])cc1 (stereo not given),1.56%
14,C#CCN(C)c1nc(OC)c(C#N)c(-c2ccccc2)c1C#N,4.58%
15,CC1=N/C(=C(\C)c2ccccc2)C(=O)O1,0.7%
16,Cl.OCC1CCN(Cc2ccccc2)CC1,1.47%
17,C#CCNc1nc(NCCCC2CCN(Cc3ccccc3)CC2)c(C#N)cc1C#N.Cl,1.71%
18,C#CCNc1ncccn1,2.79%
19,Cc1cnc(NC(=O)OC(C)(C)C)c(Br)c1,-0.1%
20,C#CCN(C)Cc1cc2cc(OCc3ccc(OC)c4ncccc34)ccc2n1C,6.72%

# Reference: ChEMBL document CHEMBL4513135, “CO-ADD screening of IQOG CSIS (Spain) compounds”
